Measurements: PubChem BioAssay (EPA / NIEHS)
Results filed as inconclusive are left out. Activity calls are given as the source filed them. Rule for the calls: active = hit-call score of the fitted dose curve at least 0.9, where 1 is the maximum; inconclusive = response in the unintended direction; inactive = score below 0.9.

target: Androgen receptor (Homo sapiens) (UniProt P10275); assay: ATG_AR_TRANS: Attagene TRANS-FACTORIAL HepG2 Assay for human Androgen Receptor (AR) (AID 2282973); conditions: HepG2 Attagene TRANS-FACTORIAL AR reporter transcription
In short: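 Readout is reporter transcript abundance, quantified by fluorescent RT-PCR products separated on capillary electrophoresis. Human HepG2 liver cells carried transiently transfected NR-Gal4 chimera plus GAL4-UAS reporter constructs and were dosed for 24 h; activity scored upward versus DMSO.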

Androgen receptor (Homo sapiens), sequence (P10275 whole entry, looked up, the tested form may be a part): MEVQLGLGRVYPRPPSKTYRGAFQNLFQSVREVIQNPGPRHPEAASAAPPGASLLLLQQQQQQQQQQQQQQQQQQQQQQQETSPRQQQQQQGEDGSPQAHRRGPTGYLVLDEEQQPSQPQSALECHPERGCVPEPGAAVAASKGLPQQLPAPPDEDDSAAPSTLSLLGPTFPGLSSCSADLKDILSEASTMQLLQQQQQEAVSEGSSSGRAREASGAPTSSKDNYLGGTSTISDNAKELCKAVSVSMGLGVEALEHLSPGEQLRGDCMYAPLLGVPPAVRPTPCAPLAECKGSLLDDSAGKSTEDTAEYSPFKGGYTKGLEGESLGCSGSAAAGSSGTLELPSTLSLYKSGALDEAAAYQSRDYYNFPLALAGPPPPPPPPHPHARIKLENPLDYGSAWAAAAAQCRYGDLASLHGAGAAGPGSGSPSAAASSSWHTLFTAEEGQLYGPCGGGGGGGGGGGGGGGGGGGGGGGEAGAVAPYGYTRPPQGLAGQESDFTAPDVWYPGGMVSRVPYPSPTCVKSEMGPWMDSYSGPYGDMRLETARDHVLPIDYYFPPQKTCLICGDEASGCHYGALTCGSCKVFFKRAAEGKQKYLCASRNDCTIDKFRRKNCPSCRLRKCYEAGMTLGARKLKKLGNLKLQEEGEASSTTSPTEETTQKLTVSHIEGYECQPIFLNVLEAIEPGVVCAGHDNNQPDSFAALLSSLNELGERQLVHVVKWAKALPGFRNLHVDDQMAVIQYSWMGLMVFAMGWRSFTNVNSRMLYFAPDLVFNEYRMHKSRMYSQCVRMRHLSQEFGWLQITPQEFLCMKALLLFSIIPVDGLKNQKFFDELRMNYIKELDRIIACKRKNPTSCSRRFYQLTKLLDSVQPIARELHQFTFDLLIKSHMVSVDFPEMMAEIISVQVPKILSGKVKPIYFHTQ

Structure (SMILES)	outcome
CC(C)(C)c1cc(O)c(C(C)(C)C)cc1O	inactive
C=C(C)CCO	inactive
OCCNCc1ccccc1	inactive
CCN(CC)c1ccc(C=O)cc1	inactive
C=C(C)C(=O)OCCOc1ccccc1	inactive
OCc1c[nH]c2ccccc12	inactive
N#CCCOCCC#N	inactive
O=C(Cl)C(F)(F)C(F)(F)C(F)(F)C(F)(F)C(F)(F)C(F)(F)F	inactive
Nc1nc2ccc([N+](=O)[O-])cc2s1	inactive
NC(=O)OCC(COC(N)=O)c1ccccc1	inactive
O=[N+]([O-])c1cc(C(F)(F)F)ccc1Cl	inactive
CCCCCCCOC(=O)c1ccccc1C(=O)OCCCCCCC	inactive
CCCCC(CC)COC(=O)/C=C\C(=O)OCC(CC)CCCC (centres undefined)	inactive
CC(C)(C)c1ccc(OC2CCCCC2O)cc1 (centres undefined)	inactive
CCCOC(=O)c1ccc(C(=O)OCCC)nc1	inactive
N[C@H]1C(O)O[C@H](CO)[C@H](O)[C@@H]1O (some centres undefined)	inactive
Oc1ccc(Cl)cc1Cc1cc(Cl)ccc1O	inactive
COC(=O)c1ccc([N+](=O)[O-])cc1	inactive
CCOC(=O)[C@@H](C)Oc1ccc(Oc2nc3ccc(Cl)cc3o2)cc1	inactive
COCC(C)N (centres undefined)	inactive

Structure (SMILES)	outcome
CC=CCO	inactive
C=CC(=O)OCCOC1C2CCC1C1CC=CC12 (centres undefined)	inactive
NCC(F)(F)C(F)(F)C(F)(F)C(F)(F)C(F)(F)C(F)(F)F	inactive
O=S(=O)(O)C(F)(F)C(F)(F)C(F)(F)C(F)(F)C(F)(F)C(F)(F)C(F)(F)C(F)(F)C(F)(F)C(F)(F)F	inactive
C=CC/C=C/C/C=C/C/C=C/C	inactive
Oc1cc2ccccc2cc1O	inactive
O=C(Cl)C(F)(F)C(F)(F)C(F)(F)C(F)(F)C(F)(F)C(F)(F)C(F)(F)F	inactive
O=C(F)C(F)(F)C(F)(F)C(F)(F)C(F)F	inactive
C[N+](C)(CCCNS(=O)(=O)CCC(F)(F)C(F)(F)C(F)(F)C(F)(F)C(F)(F)C(F)(F)F)CC(=O)[O-]	inactive
CC1=CC(=O)c2ccccc2C1=O	inactive
O=C1OC(=O)c2cc(Oc3ccc4c(c3)C(=O)OC4=O)ccc21	inactive
COc1ccc(C)cc1N	inactive
CCCCC[C@H](O)CC(=O)CCc1ccc(O)c(OC)c1	inactive
O=S(=O)(c1ccc(OCc2ccccc2)cc1)c1ccccc1O	inactive
CCC(C)(C)c1cc(O)c(C(C)(C)CC)cc1O	inactive
O=C(C=Cc1ccccc1)OCC=Cc1ccccc1	inactive
O=C[C@@H](O)[C@H](O)[C@H](O)CO	inactive
CC(=O)CC(=O)Nc1ccc(C)cc1C	inactive
OCCCS	inactive
